In PubChem BioAssay AID651821 (The Scripps Research Institute Molecular Screening Center, 2012) one finds inhibition data, which are given here for 82 compounds.

The campaign covered roughly 370,000 compounds. About 4,700 (1.3%) were called active. For the sample, actives were picked, then their nearest neighbours and some compounds at random. A number with no mark means an inactive call.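 The calls were made as follows: active = inhibition above the plate cutoff, the mean of all test compounds on that plate plus 3 SD (cut at about 35% in these data); inactive = the rest.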

The nature of the experiment: binders of r(CAG) RNA repeats, primary screen, biochemical, fluorescence (AID 651821).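 Also: 0% = DMSO alone and 100% = 100 µM mitoxantrone as full dye displacement; higher means more dye released from RNA so lower well fluorescence.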 To be noted: r(CAG) RNA repeat, TO-PRO-1 dye displacement fluorescence; at 3 µM; active compounds read high.
The inhibition is the drop in the measured response relative to a control, in per cent. As to `CN(C(=O)CSc1nnc(Nc2ccccc2)s1)C1CCS(=O)(=O)C1` (configuration not stated), the inhibition was 0.39%.

Regarding `N[C@@H](Cc1ccccc1)C(=O)N1CCC[C@@H]1C(=O)N1CCC2CCN(S(=O)(=O)c3ccccc3)CC21` (some centres not stated), the inhibition was 0.99%.

Regarding `COC(=O)[C@H](C(C)C)N(CCc1cn(Cc2ccccc2)nn1)S(=O)(=O)c1ccc(F)cc1Br`, the inhibition was 3.36%. To `CCC1CCCCN1C(=S)NC(=O)c1ccco1` (configuration not stated) belongs 0.91%; to `CC(=O)N1C(=O)/C(=C2\SC(=S)N(NC(=O)c3ccc(O)cc3)C2=O)c2ccccc21`, 14%; to `Cc1cc(C)c2nc(-c3cccnc3)cc(C(=O)Nc3ccc(S(=O)(=O)Nc4onc(C)c4C)cc3)c2c1`, 80.4% (active). For `CC(Oc1ccc2ccccc2c1)C(=O)NNC(=S)NC(=O)c1ccco1` (configuration not stated), the inhibition is 48.2% (active).

Regarding `O=C(NCc1ccccc1)[C@H]1CCCN1C(=O)[C@H]1CCCN1C(=O)N1CCOCC1`, the inhibition is -0.04%. Next, `Cc1ccc(-c2nc3c(C)cc(Br)cn3c2Cc2ccccc2)cc1`: 10.3%; `COC(=O)C[C@@H]1CC[C@@H]2[C@H](COc3ccc(NC(=O)c4cccc(F)c4)cc3C(=O)N2C)O1`: -0.86%.

With `COc1ccc(NC(=O)CSc2nnnn2-c2cccc(OC)c2)cc1`, the inhibition is 1.33%. On to `Cc1cc2nc(-c3ccco3)c(Cc3cccc(F)c3)n2c(C)c1Br`, for which the inhibition was 37% (active).

With `C=CCN1C(C(=O)OC)CN(Cc2cn(Cc3ccccc3)nn2)CCS1(=O)=O` (configuration not stated), the inhibition is 3.76%. To `N#Cc1c(-c2cccs2)nc(SCC(=O)c2ccc(Br)cc2)[nH]c1=O` belongs 76% (active); to `COC(=O)c1c(NC(=O)CSc2nncs2)sc2c1CCCCC2`, 0.27%; to `COc1ccccc1C1CC(=O)n2c(nc(-c3ccccc3)c2-c2ccccc2)S1` (configuration not stated), 9.44%. To `Cc1ccccc1NC(=O)COC(=O)c1ccc(Sc2ncn[nH]2)c([N+](=O)[O-])c1` belongs 6.52%; to `COc1ccc(C(N)c2csc(NC(=O)Nc3cccc(C(F)(F)F)c3)n2)cc1` (configuration not stated), 49.1% (active). Consider `C=CCN1C(=O)[C@H](CC(=O)NCCCN2CCCC2=O)[C@@]2(C(=O)OCC)CCCC=C12`, for which the inhibition is 1.48%. Regarding `CN[C@H]1C[C@H]2c3[nH]c4c(-c5ccccc5)cccc4c3CCN2C(=O)[C@H]1[C@H](C)O`, the inhibition is 1.12%. Regarding `COCCN(Cc1ccccc1)C(=O)Cc1ccc(S(=O)(=O)N2CCOCC2)s1`, the inhibition was 0.74%. To `O=S(=O)(Nc1ccc(OC(F)(F)F)cc1)c1cccc2nonc12` belongs 3.85%; to `CN(Cc1ccc2nsnc2c1)Cc1nc(Cc2cccc(F)c2)no1`, -4.71%; to `COC(=O)C[C@H]1CC[C@H]2[C@H](COc3ccc(NC(=O)C4CC4)cc3C(=O)N2C)O1`, -1.01%. Take `CCOc1ccc(-n2c(SCC(=O)Nc3cc(C)c(NC(=O)c4ccccc4)cc3OC)nnc2-c2cccs2)cc1`: the inhibition is 10.2%. Next, `O=C(CSc1nnc(-c2ccccn2)n1-c1ccc(Cl)cc1)Nc1ccccc1-c1ccccc1`: 8.25%. Next, `CSc1ccc(CN(C)CC(=O)NCc2ccc(F)cc2)cc1`: -7.36%; `COc1ccc(CN(CCN2CCOCC2)C(=O)c2ccc(C)cc2)cc1OC`: 1.93%; `COc1ccc(-c2cc(C(=O)NC(Cc3c[nH]c4ccccc34)C(=O)O)c(C)o2)cc1OC` (configuration not stated): 53.8% (active). On to `CCOC(=O)[C@]12CCCC=C1N(Cc1ccc(OC)cc1)C(=O)[C@@H]2CC(=O)NCc1cccs1`, for which the inhibition was 1.72%.

Regarding `O=C(O)c1ccccc1-c1ccccc1C(=O)Nc1ccccc1Br`, the inhibition is 1.52%.

As for `OC(c1ccccc1)c1nc(-c2cnc3ccccc3c2)cs1` (configuration not stated), the inhibition is 16.2%.

Take `COc1ccc(CCNC(=O)CN2CCC(n3nnc4cc(F)ccc43)CC2)cc1OC`: the inhibition was -9.88%. With `COc1ccc(Cl)cc1-n1c(=S)sc2c(=O)n(-c3ccc(F)cc3)c(SCC(=O)O)nc21`, the inhibition was 40.9% (active). With `CC(=O)Nc1ccc(S(=O)(=O)NCCc2ccccc2)cc1`, the inhibition is -3.69%. Consider `COc1ccc(CCNC(=O)COC(=O)c2cc(=O)c3ccccc3o2)cc1`, for which the inhibition is 0.17%.

As to `O=C(O)CCn1cc(/C=C/C(=O)c2ccc(Cl)cc2)c(-c2cccc(Br)c2)n1`, the inhibition was 82.8% (active). Take `O=C(O)/C(=C/c1cccnc1)NC(=O)c1ccccc1`: the inhibition is 1.01%. To `CCOC(=O)[C@@]12CN(C(=O)OC(C)(C)C)CC=C1N(Cc1ccc(OC)cc1)C(=O)[C@H]2CC(=O)NCc1ccc(OC)c(OC)c1` belongs 1.18%. To `Cc1ccc(S(=O)(=O)N2C[C@H]3C(=O)C[C@@H](c4cccc5ccccc45)N(S(=O)(=O)c4ccc(C)cc4)[C@H]3C[C@H]2c2ccc(Cl)cc2)cc1` belongs 13.6%; to `O=C(Nc1ccc(S(=O)(=O)N2CCOCC2)cc1)c1ccc2ncsc2c1`, 5.29%; to `O=C(CSc1nc2ccccc2nc1N1CCCCC1)N1CCN(S(=O)(=O)c2cccc([N+](=O)[O-])c2)CC1`, 12%. To `COC(=O)c1sccc1NS(=O)(=O)c1ccc(F)cc1F` belongs 1.91%; to `COc1ccc(NS(=O)(=O)c2cc(C(=O)Nc3ccccc3C(=O)O)ccc2C)cc1`, 74.6% (active).

`CN(C(N)=NC(=O)/C=C/c1ccccc1)C(C#Cc1ccccc1)Cc1ccccc1` (configuration not stated): the inhibition is 3.26%. To `CCCCC(=O)Nc1nnc(S(=O)(=O)N(C)Cc2ccco2)s1` belongs 5.48%.

As to `Nc1ccn([C@@H]2O[C@H](C(=O)N[C@H]3CCCCNC3=O)[C@@H](O)[C@H]2O)c(=O)n1`, the inhibition was -0.39%. On to `CC1(C(=O)NS(=O)(=O)c2ccccc2)CCN1C(=O)Cc1ccc(-c2ccccc2)cc1` (configuration not stated), for which the inhibition is 41.7% (active). Next, `O=S(=O)(Nc1ncnc2sccc12)c1cccc(F)c1`: 5.08%; `Cc1ccc2nc(-c3ccc(CN4CCC(n5cc(-c6ccccc6)[nH]c5=O)CC4)cc3)c(-c3ccccc3)nc2c1`: 9.33%; `CCOc1cc(C(=O)Nc2ccc(S(=O)(=O)Nc3cnc4ccccc4n3)cc2)cc(OCC)c1OCC`: 66.1% (active). As to `C[C@@H]1COc2cccc(N3CCCC3)c2S(=O)(=O)N1C`, the inhibition is 1%. Turning to `CC1(C(=O)NS(=O)(=O)c2ccc(C#N)cc2)CCN1C(=O)c1ccc(C2CCCCC2)cc1` (configuration not stated), the inhibition was 46.9% (active). Take `COc1cc(C(=S)NC2CCCCC2)ccc1O`: the inhibition is 4.7%. To `COC(=O)[C@]12CCCCC=C1N(Cc1ccc(Cl)cc1Cl)C(=O)[C@H](CC(=O)NCc1cccc3ccccc13)C2` belongs 12.9%; to `Cc1ccc(S(=O)(=O)N[C@H](CO)C(C)C)cc1`, 2.22%; to `COc1ccc(CN2C(=O)N3Cc4cc(OC)ccc4C3CS2(=O)=O)cc1` (configuration not stated), 1.88%. In the case of `O=S(=O)(c1cccs1)N1CCCc2nc(-c3ccc(Br)cc3)ccc21`, the inhibition is 4.14%.

With `Cc1ccc(C(=O)O)c(NC=O)c1OCc1ccccc1`, the inhibition is 0.76%. To `O=C1c2cccc3cc(Br)cc(c23)C(=O)N1Nc1ccccc1` belongs 36.1% (active); to `COC(=O)c1cc(S(=O)(=O)N2CCN(C(=O)C3CCCO3)CC2)cn1C` (configuration not stated), 1.73%; to `CCC(NC(=O)C1C2C=CC3(CN(Cc4ccccc4)C(=O)C13)O2)c1ccccc1` (configuration not stated), 0.21%. Next, `COc1ccc(NC(=O)c2cn(-c3ccccc3)nc2SC)cc1`: 5.53%; `C=CCN1C(=O)N(Cc2ccccc2)c2ccccc2S1(=O)=O`: -0.57%; `C=CCN1C(=O)[C@@H](CC(=O)NCCCCc2ccccc2)[C@]2(C(=O)OCC)CCCCC/C=C/12`: 3.6%.

As to `CSc1nsc(NC(=O)Nc2ccccc2)n1`, the inhibition was 38.9% (active). Take `Cc1ccccc1OS(=O)(=O)c1cccc([N+](=O)[O-])c1`: the inhibition was 0.69%. To `CN(C)C(=O)N1CCN(C(=O)[C@@H](Cc2ccccc2)NC(=O)[C@H]2O[C@@H](n3ccc(N)nc3=O)[C@H](O)[C@@H]2O)CC1` belongs 2.21%; to `O=C(C1CCN(S(=O)(=O)c2ccccc2)CC1)N1CCN(C2CCCCC2)CC1`, 2.76%.

Regarding `CCN(CC)Cc1c(C(=O)OC)nnn1-c1nonc1N`, the inhibition is -2.7%. On to `C[C@H]1CCC/C=C/C(=O)c2c(O)cc(O)cc2CC(=O)O1`, for which the inhibition was 6.03%.

Consider `Cc1ccc(CSCC(=O)N(C)CC(=O)Nc2cccc(F)c2)cc1`, for which the inhibition is -1.65%. To `O=C(Nc1ccc(S(=O)(=O)Nc2nccs2)cc1)c1cc(-c2ccncc2)nc2ccccc12` belongs 47.9% (active). To `COc1ccc(S(=O)(=O)Nc2ccc3c(c2)C(=O)N([C@H](C)CO)C[C@H](C)[C@@H](CN(C)C)OCCCC[C@H](C)O3)cc1` belongs 8.48%.

Regarding `CN1CCCCC(NC(=O)C(C)(C)C)C1=O` (configuration not stated), the inhibition was 2.33%. In the case of `Cc1cc(C)cc(OCC(=O)NCc2cc(C)nc3ccccc23)c1`, the inhibition is -3.64%. With `CCOC(=O)c1cccc(NC(=O)CN(C)S(=O)(=O)c2ccc(-c3cocn3)s2)c1`, the inhibition is 2.95%. Next, `CCOc1ccccc1NS(=O)(=O)c1c[nH]c(C(=O)OC)c1`: -0.7%; `CCn1c(SCC(C)=O)nc2sc3c(c2c1=O)CCCC3`: 4.43%; `CCOC(=O)C1Nc2ccc(C(F)(F)F)cc2C2C=CCC12` (configuration not stated): 60.5% (active).

As to `CCn1cc(C(=O)NCC2COc3ccccc3O2)c2cc(OC)c(OC)cc2c1=O` (configuration not stated), the inhibition is 53.3% (active). `N#Cc1c(-c2ccc(F)cc2)cc(C2CC2)nc1SCC(=O)c1cccs1`: the inhibition was 1.58%.
